FBPA Giardia inh – qHTS Assay for Inhibitors of Fructose-1,6-bisphosphate Aldolase from Giardia Lamblia; A8B2U2; Potency, µM (series often up to 59.6 µM), most hits filed as inhibitors; purified Giardia FBPA; 290,000 compounds, 0.71% hits; AID 2451, 2010; further: nearly all actives have a fitted effect of over 55% in size
Target sequence (A8B2U2 whole entry, looked up): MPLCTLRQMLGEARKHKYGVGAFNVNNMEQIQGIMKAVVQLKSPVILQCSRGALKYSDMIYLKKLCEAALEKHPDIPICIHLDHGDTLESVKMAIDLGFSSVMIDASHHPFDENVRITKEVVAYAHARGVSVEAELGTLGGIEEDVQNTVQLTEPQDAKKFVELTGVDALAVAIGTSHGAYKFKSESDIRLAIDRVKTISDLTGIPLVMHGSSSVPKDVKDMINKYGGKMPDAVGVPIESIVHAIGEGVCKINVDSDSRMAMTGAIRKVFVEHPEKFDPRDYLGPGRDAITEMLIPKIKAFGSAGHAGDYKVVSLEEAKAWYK
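40 nM FBPA preincubated 10 min at RT with compound (up to 57.5 uM final), then substrate plus GAPDH/TPI/NAD/arsenate coupling and diaphorase/resazurin added. Fluorescence read after 20 min at RT, 525/598 nm.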
Sm TGR inh – qHTS Assay for the Inhibitors of Schistosoma Mansoni Peroxiredoxins | Schistosoma mansoni thioredoxin glutathione reductase (TGR), Q962Y6 | purified TGR, DTNB reduction, TNB absorbance 405 nm | Potency, µM (series often up to 114 µM), actives largely listed as inhibitors | 360,000 compounds, 3% hits; further: nearly all actives have a fitted effect of over 60% in size
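First, TGR (20 nM dispensed) and NADPH were mixed with compound. Second, a 15 min room-temperature incubation followed. Third, further NADPH and then DTNB were added to start the reaction. Finally, TNB absorbance was monitored kinetically.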
Pf growth 96h – Primary qHTS for delayed death inhibitors of the malarial parasite plastid, 96 hour incubation; P. falciparum luciferase reporter growth, 96 h; Potency, µM (highest dose often 28.7 µM), most hits filed as inhibitors; 320,000 compounds, 6.9% hits
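P. falciparum expressing integrated firefly luciferase, in erythrocytes at 2% hematocrit, 0.05% parasitemia, incubated with compounds 96 h at 37 C, 5% CO2. Growth inhibition read as loss of luminescence; two-generation exposure targets delayed-death apicoplast inhibitors.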
HCMV inh – qHTS Assay for inhibitors of the human cytomegalovirus (HCMV). HFF cells, HCMV-luciferase reporter, 72 h; active compounds read low. activity change, negative = inhibition, % at 57.5 µM. 410,000 compounds, 4.5% hits; in the data active means activity change below about -60%; inconclusive means no clear call, values can overlap the other calls; inactive means above about -39%
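Compounds were evaluated in HFFs infected with an HCMV luciferase reporter virus (MOI 1 PFU/cell). Luciferase in lysates collected 72 h post infection served as the replication measure.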
Pf growth 48h – Primary qHTS for delayed death inhibitors of the malarial parasite plastid, 48 hour incubation | 310,000 compounds, 5.9% hits | P. falciparum luciferase growth in erythrocytes, 48 h | Potency, µM (titrated, usually from 28.7 µM), usual class: inhibitors
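Firefly luciferase activity from engineered P. falciparum reports growth; inhibitors lower the luminescent signal. Cultures contained 2% hematocrit erythrocytes at 0.1% final parasitemia.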
Each line names hits and unclear results; the compound was inactive in the other large screens. Most compounds without a hit are left out; they make up all but 14% or so of the library. Unless noted, the call rests on the fitted dose curve; in most records, active means well fitted curve in the direction sought with a large enough effect; inconclusive means small, poorly fitted or top-dose-only effect, or another doubt; inactive means no such curve, though single readings can be large; an effect the other way counts as inactive or inconclusive.

CCN(C(=O)CSc1ncnc2sc(C)c(C)c12)C1CCS(=O)(=O)C1 (stereo not drawn)	none
COc1ccc(S(=O)(=O)N2CCCCCC2)cc1NC(=O)CC1OC(=O)c2ccccc21 (stereo not drawn)	Sm TGR inh 40µM, Pf growth 48h inconclusive (no result: FBPA Giardia inh)
Cc1n[nH]c(C)c1CCc1nc2c3ccccc3nc(SCC(=O)Nc3ccccc3F)n2n1	Pf growth 96h inconclusive, HCMV inh -72.7 (no result: Pf growth 48h)
CCCCCC/C(=N/O)c1ccccn1	Pf growth 96h inconclusive, Pf growth 48h 12µM
COc1ccc(-c2noc(CCCC(=O)NCC3CCCO3)n2)cc1 (stereo not drawn)	Pf growth 96h inconclusive
CC(=O)NS(=O)(=O)c1ccc(NC(=S)NC(=O)c2ccco2)cc1	Pf growth 48h inconclusive
COc1ccccc1OCC(=O)Nc1nc2c(s1)CCCC2	HCMV inh -67 (no result: FBPA Giardia inh)
NS(=O)(=O)c1ccc(S(=O)(=O)N2CCCC(c3ccccc3)C2)cc1 (stereo not drawn)	none (no result: FBPA Giardia inh, Sm TGR inh, Pf growth 96h, Pf growth 48h)
CSc1ncccc1C(=O)Nc1cccc(S(=O)(=O)N(C)c2ccccc2)c1	Pf growth 96h inconclusive, Pf growth 48h 9.3µM (no result: FBPA Giardia inh)
Cc1nnc(NC(=O)CCC(=O)N2CCN(CCOc3cccc4ccccc34)CC2)s1	Pf growth 96h inconclusive, Pf growth 48h inconclusive
COc1ccc2oc(=O)c(C(=O)N3CCN(c4ccccc4)CC3)cc2c1	none (no result: Pf growth 96h)
Cc1ccc(Nc2c(-c3ccc(N4CCOCC4)cc3)nc3cccc(C)n23)cc1	none (no result: FBPA Giardia inh, Pf growth 96h, Pf growth 48h)
CCCN(C(=O)Cn1nc(Cc2ccncc2)c2ccccc2c1=O)c1ccccc1C	HCMV inh -62 (no result: FBPA Giardia inh, Pf growth 96h, Pf growth 48h)
COc1ccc2[nH]cc(CCN=C(NC(=O)c3ccccc3F)Nc3nc(C)cc(C)n3)c2c1	HCMV inh -66 (no result: FBPA Giardia inh, Pf growth 96h, Pf growth 48h)
OC(c1ccc(F)cc1)c1ncc(-c2ccc3ccccc3c2)[nH]1 (stereo not drawn)	none (no result: FBPA Giardia inh, Sm TGR inh, Pf growth 96h, Pf growth 48h)
CCc1cccc(CC)c1-n1c(SCC(=O)c2c(N)n(C)c(=O)n(C)c2=O)nnc1-c1cccnc1	none
CCOC(=O)c1c(C)oc2c1c1c(c3ccccc32)OCN(Cc2cccnc2)C1	FBPA Giardia inh 5µM, Sm TGR inh 0.35µM, Pf growth 96h inconclusive, Pf growth 48h inconclusive (no result: HCMV inh)
Cc1cc(Nc2ccc(C(C)C)cc2)n2ncnc2n1	Pf growth 48h 1µM
CC(C)CN1CCCC2(CCN(C(=O)c3cnccn3)CC2)C1	none (no result: Sm TGR inh, Pf growth 96h, HCMV inh, Pf growth 48h)
Cc1c(C(=O)NCc2ccc([N+](=O)[O-])cc2)sc(=O)n1Cc1ccc(-c2ccccc2)cc1	HCMV inh -84 (no result: FBPA Giardia inh, Sm TGR inh, Pf growth 96h, Pf growth 48h)
CCCc1c(C(=O)N/N=C/c2sccc2C)nnn1-c1nonc1N	HCMV inh inconclusive
Cc1cccc2cc(/C=N/NC(=O)[C@H]3C[C@@H]3c3ccccc3)c(Cl)nc12	none
COc1cc(C(=O)Nc2ccc3oc(-c4ccccc4)nc3c2)cc(OC)c1OC	HCMV inh -81 (no result: FBPA Giardia inh, Pf growth 96h, Pf growth 48h)
Cc1ccc(NC(=O)CSCC(=O)Nc2cccc3ncccc23)cc1	Pf growth 48h inconclusive (no result: FBPA Giardia inh)
COc1ccc(NC(=O)COc2ccccc2C)cc1S(=O)(=O)N1CCCCC1	Pf growth 96h inconclusive (no result: FBPA Giardia inh)
COc1cccc(C(=O)Nc2cccc(C(=O)OCc3cc(=O)n4c(C)csc4n3)c2)c1	HCMV inh inconclusive (no result: FBPA Giardia inh, Pf growth 96h, Pf growth 48h)
C[C@H]1CN(S(=O)(=O)c2c(F)cccc2F)CCN1S(=O)(=O)c1ccc2c(c1)OCCO2	none (no result: FBPA Giardia inh, Sm TGR inh, Pf growth 96h, Pf growth 48h)
COc1ccc(C(=O)Oc2c(CN3CCOCC3)cc(Cl)c3cccnc23)cc1	HCMV inh -75, Pf growth 48h 15µM (no result: Pf growth 96h)
O=C(N/N=C/c1ccc(O)cc1)c1cccc(N/N=C/c2ccc(O)cc2)c1	Sm TGR inh inconclusive
CN(CCC#N)C(=O)Cn1nc(Cc2ccncc2)c2ccccc2c1=O	Pf growth 96h 13µM (no result: Pf growth 48h)
CC1=C(C(=O)OC2CCCCC2)C(c2ccc(C)o2)C2=C(CC(C)(C)CC2=O)N1 (stereo not drawn)	Pf growth 48h 12µM
CC(=O)NC(c1ccccc1)c1c(O)ccc2ccccc12 (stereo not drawn)	FBPA Giardia inh inconclusive
O=C(NCCN1CCOCC1)C(Sc1ccccc1)c1ccccc1 (stereo not drawn)	none
CCOC(=O)COc1cc(Br)c(/C=N/Nc2ccccc2)cc1OC	Pf growth 96h 10µM, Pf growth 48h 8.3µM
CCSc1nnc(NC(=O)c2cnccn2)s1	none (no result: HCMV inh)
O=c1c2ccccc2cnn1Cc1ccc(Cl)c(Cl)c1	Pf growth 48h inconclusive
COc1ccccc1CNc1nc2ccccc2n1CCN1CCCCC1	Pf growth 96h inconclusive, HCMV inh inconclusive, Pf growth 48h inconclusive
Cc1ccc(S(=O)(=O)NCCNc2ccc([N+](=O)[O-])cc2C(F)(F)F)cc1	Pf growth 96h 4.15µM, Pf growth 48h 10.4µM
CC(C(=O)C12CC3CC(CC(C3)C1)C2)N1CCOCC1 (stereo not drawn)	FBPA Giardia inh inconclusive, Pf growth 96h 1.9µM
COc1cccc(-c2nc(-c3ccc(NC(=O)c4cccs4)cc3)no2)c1	Pf growth 96h 4.1µM
CC/C=C(\NC(C)=O)c1ccccc1	Sm TGR inh inconclusive (no result: FBPA Giardia inh)
COc1ccccc1CNC(=O)CS(=O)Cc1nc(-c2ccccc2C)oc1C (stereo not drawn)	Sm TGR inh inconclusive, Pf growth 96h 5.2µM (no result: Pf growth 48h)
COc1ccc2[nH]c(=O)c(CN(Cc3nnnn3Cc3ccccc3)CC3CCCO3)cc2c1 (stereo not drawn)	Pf growth 48h inconclusive
